The target of experiment [1] is Protein kinase C gamma type (Homo sapiens) (UniProt P05129). The note with it: at 1 µM.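 Also: each value is an averaged percent inhibition of the enzyme.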
The target in experiment [2] is T1, Protein kinase C iota type (Homo sapiens) (UniProt P41743).
T1 sequence (whole entry): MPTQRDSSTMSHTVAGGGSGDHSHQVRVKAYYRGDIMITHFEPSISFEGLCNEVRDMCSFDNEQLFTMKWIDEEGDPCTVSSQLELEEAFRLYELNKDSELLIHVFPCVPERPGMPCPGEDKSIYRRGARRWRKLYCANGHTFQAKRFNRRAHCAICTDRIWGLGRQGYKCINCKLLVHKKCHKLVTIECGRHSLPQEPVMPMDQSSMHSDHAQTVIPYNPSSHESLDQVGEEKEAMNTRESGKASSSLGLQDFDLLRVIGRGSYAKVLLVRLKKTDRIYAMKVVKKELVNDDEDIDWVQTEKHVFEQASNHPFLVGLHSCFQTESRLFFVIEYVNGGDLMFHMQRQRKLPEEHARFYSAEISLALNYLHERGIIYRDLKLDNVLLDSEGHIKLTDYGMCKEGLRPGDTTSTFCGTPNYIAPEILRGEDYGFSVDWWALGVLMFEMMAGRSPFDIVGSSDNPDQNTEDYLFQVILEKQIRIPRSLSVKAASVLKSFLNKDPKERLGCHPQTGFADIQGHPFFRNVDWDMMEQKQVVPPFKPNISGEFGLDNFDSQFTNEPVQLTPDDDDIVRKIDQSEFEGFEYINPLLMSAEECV
As to conditions: at 0.1 µM.

Experiment [3] has as its target T1, Protein kinase C iota type (Homo sapiens). The note with it: at 1 µM.
Experiment [4] addresses Protein kinase C theta type (Homo sapiens) (UniProt Q04759). As to conditions: at 0.1 µM.
Experiment [5] has the same target. The note with it: at 1 µM.
The target in experiment [6] is Protein kinase C beta type (Homo sapiens) (UniProt P05771). The note with it: at 0.1 µM.
Sequence of Protein kinase C beta type (Homo sapiens) (P05771 2-671 limits assumed): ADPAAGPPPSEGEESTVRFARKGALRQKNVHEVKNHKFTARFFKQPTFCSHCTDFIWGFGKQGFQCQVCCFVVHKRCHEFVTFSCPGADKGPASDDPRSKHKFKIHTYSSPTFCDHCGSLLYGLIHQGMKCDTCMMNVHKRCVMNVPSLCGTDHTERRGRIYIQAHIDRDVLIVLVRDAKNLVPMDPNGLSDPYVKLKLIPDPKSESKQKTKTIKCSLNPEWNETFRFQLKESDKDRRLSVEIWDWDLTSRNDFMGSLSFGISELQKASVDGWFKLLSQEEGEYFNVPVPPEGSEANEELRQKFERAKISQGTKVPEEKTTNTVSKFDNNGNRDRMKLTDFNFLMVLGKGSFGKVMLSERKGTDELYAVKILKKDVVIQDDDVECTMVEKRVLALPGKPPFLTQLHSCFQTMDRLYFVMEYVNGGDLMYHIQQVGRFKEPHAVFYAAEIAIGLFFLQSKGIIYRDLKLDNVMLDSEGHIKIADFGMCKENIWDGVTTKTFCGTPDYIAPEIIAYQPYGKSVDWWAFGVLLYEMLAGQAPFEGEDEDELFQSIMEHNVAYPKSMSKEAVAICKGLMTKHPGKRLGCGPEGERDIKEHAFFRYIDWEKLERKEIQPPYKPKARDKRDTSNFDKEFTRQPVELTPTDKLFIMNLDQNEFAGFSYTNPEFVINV
Experiment [7] has the same target. The note with it: at 1 µM.
For experiment [8], the target named is T2, Serine/threonine-protein kinase D1 (Homo sapiens) (UniProt Q15139).
T2 sequence (whole entry): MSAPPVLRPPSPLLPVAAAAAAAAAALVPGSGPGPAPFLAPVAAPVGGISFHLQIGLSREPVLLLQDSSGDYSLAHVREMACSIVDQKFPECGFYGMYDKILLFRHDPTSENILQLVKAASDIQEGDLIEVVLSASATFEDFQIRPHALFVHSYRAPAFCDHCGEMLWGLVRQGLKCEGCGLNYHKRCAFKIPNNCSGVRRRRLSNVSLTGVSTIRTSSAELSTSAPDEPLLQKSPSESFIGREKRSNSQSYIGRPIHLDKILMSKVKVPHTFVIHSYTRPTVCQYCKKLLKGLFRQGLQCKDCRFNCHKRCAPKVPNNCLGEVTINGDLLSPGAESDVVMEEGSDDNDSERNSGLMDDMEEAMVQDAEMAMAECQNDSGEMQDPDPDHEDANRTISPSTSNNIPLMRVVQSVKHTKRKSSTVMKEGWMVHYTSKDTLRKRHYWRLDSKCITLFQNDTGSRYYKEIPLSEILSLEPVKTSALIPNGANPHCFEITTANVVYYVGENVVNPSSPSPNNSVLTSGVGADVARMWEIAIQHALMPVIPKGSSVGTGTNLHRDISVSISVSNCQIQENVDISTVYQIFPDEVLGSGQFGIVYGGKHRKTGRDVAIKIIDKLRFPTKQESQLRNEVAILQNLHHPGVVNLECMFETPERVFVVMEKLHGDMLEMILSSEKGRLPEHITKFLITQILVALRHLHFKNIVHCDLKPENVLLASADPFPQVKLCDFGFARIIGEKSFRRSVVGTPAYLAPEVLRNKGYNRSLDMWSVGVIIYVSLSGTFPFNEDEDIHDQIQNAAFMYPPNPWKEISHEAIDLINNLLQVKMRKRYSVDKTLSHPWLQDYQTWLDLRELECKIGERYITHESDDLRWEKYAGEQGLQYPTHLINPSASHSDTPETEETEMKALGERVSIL
As to conditions: at 0.1 µM.

Experiment [9] concerns the target T2, Serine/threonine-protein kinase D1 (Homo sapiens). The note with it: at 1 µM.
Experiment [10] has as its target T3, Serine/threonine-protein kinase D2 (Homo sapiens) (UniProt Q9BZL6).
T3 sequence (whole entry): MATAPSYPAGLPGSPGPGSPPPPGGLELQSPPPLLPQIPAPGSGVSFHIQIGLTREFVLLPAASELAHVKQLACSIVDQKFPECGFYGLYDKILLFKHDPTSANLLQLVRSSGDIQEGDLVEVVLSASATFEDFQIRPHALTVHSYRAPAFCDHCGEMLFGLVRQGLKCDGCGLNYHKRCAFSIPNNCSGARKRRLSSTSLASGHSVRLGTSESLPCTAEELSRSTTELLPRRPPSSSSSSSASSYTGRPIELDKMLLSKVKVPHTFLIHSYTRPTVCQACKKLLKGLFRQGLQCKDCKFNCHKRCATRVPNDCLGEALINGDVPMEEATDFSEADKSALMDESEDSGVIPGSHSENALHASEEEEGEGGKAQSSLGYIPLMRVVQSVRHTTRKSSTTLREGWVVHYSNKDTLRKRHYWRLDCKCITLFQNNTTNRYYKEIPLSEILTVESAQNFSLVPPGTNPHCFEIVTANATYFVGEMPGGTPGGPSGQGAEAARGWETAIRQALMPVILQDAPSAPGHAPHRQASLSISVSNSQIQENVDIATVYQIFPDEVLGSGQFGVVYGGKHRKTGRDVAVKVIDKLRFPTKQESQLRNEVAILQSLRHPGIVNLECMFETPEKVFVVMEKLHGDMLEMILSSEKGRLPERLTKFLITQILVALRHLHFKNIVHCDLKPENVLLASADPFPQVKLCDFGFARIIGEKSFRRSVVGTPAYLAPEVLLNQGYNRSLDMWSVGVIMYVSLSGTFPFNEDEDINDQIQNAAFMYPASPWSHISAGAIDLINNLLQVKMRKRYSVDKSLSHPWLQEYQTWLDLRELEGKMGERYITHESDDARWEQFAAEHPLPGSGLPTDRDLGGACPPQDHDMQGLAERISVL
As to conditions: at 0.1 µM.

The target of experiment [11] is T3, Serine/threonine-protein kinase D2 (Homo sapiens). The note with it: at 1 µM.
The target of experiment [12] is T4, Serine/threonine-protein kinase D3 (Homo sapiens) (UniProt O94806).
T4 sequence (whole entry): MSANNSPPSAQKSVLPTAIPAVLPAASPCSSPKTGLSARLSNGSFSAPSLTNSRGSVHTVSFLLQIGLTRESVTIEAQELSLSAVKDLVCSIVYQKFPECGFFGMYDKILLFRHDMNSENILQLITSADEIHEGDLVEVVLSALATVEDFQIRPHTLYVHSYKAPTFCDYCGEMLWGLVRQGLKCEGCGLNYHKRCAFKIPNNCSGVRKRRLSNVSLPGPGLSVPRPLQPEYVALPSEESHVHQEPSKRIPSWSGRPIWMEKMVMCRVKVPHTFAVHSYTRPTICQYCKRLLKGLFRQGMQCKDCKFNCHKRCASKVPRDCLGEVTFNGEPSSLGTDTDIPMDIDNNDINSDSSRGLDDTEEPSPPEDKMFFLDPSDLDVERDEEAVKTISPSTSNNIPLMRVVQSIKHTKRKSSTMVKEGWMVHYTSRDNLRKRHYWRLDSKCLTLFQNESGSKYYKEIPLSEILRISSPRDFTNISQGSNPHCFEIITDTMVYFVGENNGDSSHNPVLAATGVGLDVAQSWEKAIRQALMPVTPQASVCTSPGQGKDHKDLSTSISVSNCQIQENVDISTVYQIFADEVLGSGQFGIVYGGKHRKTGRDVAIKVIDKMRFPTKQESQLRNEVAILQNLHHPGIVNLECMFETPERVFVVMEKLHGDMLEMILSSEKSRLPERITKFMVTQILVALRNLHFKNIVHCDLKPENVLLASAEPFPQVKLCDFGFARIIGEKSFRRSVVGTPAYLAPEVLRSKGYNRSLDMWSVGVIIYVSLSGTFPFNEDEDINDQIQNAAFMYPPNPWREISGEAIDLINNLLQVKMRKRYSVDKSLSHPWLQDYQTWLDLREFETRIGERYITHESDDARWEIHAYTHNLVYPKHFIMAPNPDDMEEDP
As to conditions: at 0.1 µM.

The target in experiment [13] is T4, Serine/threonine-protein kinase D3 (Homo sapiens). As to conditions: at 1 µM.
Experiment [14] concerns the target T5, cGMP-dependent protein kinase 1 (Homo sapiens) (UniProt Q13976).
T5 sequence (whole entry): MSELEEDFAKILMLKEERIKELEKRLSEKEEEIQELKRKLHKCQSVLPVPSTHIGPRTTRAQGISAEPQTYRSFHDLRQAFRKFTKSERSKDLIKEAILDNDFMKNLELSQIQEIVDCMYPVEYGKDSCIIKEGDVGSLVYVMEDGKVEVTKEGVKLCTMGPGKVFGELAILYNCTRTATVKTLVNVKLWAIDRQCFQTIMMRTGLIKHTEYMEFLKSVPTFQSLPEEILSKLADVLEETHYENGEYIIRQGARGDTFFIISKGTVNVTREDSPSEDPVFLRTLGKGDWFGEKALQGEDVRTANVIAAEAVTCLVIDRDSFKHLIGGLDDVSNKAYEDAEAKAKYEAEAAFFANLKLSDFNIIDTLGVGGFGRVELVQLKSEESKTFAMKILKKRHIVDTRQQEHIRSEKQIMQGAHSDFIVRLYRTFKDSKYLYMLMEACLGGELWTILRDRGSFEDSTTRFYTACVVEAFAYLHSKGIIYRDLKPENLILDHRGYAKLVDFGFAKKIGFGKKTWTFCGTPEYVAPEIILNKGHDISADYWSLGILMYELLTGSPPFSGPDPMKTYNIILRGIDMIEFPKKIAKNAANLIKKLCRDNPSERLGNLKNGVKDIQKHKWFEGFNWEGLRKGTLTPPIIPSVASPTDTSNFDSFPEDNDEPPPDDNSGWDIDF
The note with it: at 0.1 µM.

Experiment [15] concerns the target T5, cGMP-dependent protein kinase 1 (Homo sapiens). As to conditions: at 1 µM.
Experiment [16] concerns the target T6, cGMP-dependent protein kinase 2 (Homo sapiens) (UniProt Q13237).
T6 sequence (whole entry): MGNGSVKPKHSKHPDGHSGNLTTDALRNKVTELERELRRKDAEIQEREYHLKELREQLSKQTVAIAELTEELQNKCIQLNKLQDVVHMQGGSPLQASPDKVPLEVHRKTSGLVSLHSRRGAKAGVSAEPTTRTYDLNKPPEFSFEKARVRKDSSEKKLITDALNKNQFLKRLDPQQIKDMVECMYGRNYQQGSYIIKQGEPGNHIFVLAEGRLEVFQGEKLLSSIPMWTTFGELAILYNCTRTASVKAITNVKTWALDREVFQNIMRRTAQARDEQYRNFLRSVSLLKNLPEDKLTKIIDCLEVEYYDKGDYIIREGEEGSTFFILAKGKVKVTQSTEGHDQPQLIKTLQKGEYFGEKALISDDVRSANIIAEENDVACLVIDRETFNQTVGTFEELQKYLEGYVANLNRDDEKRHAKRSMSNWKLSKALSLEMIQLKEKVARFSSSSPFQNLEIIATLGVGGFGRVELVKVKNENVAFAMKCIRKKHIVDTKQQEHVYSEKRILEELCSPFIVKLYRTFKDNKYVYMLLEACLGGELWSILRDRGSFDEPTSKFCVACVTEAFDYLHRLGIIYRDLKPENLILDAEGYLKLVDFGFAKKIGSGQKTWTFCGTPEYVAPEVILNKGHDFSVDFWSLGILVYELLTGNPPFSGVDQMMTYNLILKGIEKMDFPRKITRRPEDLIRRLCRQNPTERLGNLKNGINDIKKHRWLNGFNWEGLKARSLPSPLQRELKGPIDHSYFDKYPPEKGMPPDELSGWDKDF
The note with it: at 0.1 µM.

Experiment [17] deals with T6, cGMP-dependent protein kinase 2 (Homo sapiens). The note with it: at 1 µM.
The target of experiment [18] is T7, cAMP-dependent protein kinase catalytic subunit PRKX (Homo sapiens) (UniProt P51817).
T7 sequence (whole entry): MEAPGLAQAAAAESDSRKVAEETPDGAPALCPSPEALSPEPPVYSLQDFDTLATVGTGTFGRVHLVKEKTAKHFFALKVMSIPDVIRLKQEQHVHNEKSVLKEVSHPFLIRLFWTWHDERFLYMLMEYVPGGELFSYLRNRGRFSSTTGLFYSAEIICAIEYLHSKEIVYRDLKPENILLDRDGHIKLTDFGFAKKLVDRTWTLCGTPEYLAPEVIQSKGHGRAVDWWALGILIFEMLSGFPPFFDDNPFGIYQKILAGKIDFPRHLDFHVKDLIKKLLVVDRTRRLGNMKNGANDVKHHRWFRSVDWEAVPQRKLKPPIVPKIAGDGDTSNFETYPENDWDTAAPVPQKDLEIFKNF
As to conditions: at 0.1 µM.

The target of experiment [19] is T7, cAMP-dependent protein kinase catalytic subunit PRKX (Homo sapiens). The note with it: at 1 µM.
Experiment [20] concerns the target Rho-associated protein kinase 1 (Homo sapiens) (UniProt Q13464). The note with it: at 0.1 µM.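 Also: values are mean percent inhibition of ROCK1.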

Sequence of Protein kinase C theta type (Homo sapiens) (Q04759 whole entry, looked up): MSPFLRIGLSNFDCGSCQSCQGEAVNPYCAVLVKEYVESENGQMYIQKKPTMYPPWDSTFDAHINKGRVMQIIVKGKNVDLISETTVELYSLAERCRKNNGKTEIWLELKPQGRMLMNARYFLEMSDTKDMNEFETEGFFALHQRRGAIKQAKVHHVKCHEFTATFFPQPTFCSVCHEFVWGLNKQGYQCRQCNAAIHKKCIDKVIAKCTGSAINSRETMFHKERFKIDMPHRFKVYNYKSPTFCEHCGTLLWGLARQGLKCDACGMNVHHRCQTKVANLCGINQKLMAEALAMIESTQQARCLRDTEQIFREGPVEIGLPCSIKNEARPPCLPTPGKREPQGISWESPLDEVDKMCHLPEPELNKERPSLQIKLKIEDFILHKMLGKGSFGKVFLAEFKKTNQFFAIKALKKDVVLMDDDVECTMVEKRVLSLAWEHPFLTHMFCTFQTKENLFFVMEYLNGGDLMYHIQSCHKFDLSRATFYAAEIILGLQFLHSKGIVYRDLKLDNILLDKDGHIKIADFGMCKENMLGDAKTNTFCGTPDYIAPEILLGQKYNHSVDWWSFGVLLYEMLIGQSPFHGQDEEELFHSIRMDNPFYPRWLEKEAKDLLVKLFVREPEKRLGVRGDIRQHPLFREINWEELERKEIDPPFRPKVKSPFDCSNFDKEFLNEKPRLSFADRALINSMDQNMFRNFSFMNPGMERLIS
Sequence of Rho-associated protein kinase 1 (Homo sapiens) (Q13464 2-1354 limits assumed): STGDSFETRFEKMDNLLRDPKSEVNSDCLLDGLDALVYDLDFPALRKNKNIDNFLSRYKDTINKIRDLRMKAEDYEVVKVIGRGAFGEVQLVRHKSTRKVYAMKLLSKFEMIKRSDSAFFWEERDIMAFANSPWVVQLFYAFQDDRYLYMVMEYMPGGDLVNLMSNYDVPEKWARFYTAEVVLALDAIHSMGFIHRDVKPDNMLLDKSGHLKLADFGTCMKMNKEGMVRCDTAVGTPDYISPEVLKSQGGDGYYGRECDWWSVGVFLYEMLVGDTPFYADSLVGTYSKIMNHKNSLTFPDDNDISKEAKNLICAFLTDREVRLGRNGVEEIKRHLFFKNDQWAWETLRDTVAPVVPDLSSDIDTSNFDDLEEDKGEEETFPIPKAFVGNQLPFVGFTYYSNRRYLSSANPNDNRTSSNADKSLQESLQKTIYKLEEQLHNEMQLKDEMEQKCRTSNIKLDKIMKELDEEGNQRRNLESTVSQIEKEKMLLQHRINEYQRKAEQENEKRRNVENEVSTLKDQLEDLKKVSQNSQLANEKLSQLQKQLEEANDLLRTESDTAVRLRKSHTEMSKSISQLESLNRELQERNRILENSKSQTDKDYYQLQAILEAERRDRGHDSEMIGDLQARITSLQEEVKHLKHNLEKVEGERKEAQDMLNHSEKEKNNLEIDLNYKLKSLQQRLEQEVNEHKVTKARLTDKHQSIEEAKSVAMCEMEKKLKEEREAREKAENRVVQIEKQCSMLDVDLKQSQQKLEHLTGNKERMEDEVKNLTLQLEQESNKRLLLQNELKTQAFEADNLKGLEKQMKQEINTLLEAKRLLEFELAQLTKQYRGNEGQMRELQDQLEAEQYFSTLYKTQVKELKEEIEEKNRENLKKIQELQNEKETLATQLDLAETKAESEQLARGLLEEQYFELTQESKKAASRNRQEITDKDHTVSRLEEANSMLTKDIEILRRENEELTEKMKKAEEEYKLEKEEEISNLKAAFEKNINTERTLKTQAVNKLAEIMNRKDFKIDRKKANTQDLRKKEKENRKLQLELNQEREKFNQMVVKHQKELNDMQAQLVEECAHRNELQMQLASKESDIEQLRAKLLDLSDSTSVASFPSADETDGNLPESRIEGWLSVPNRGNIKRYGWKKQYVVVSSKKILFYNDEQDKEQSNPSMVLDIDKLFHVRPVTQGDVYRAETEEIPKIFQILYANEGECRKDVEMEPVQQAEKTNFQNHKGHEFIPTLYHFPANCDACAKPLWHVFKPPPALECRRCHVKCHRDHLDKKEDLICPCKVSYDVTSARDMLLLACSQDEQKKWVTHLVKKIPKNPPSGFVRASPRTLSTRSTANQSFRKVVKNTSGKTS

In the case of `Fc1ccc(-c2ncn(C3CCNCC3)c2-c2ccnc(Oc3ccc(Oc4ccccc4)cc3)n2)cc1`, the inhibition (commonly the relative decrease from the control value, in per cent) in experiment [1] stood at 4.82%; in experiment [2], 1.22%; in [3], 2.19%; in experiment [4] it was 1.9%; in experiment [5] it was 3.54%; in experiment [6], 2.63%. The inhibition in experiment [7] came to 12.4%; in experiment [8], 5.08%; in experiment [9] it was 8.65%; in experiment [10] it was 4.63%; in experiment [11] it was 5.64%; in [12], 5.21%. For the same compound, the inhibition in [13] was determined as 7.01%; in experiment [14], 4.81%; in experiment [15], 7.25%; in [16] it was 3.21%; in experiment [17] it was 4.62%; in experiment [18], 2.43%. Further, the values for the inhibition in experiment [19] and in [20] were 3.21% and 2.39%, respectively.
Consider `COc1cc(C)c(N(C)C(=O)CN(C)C)cc1Nc1nc(Nc2cccc(F)c2C(N)=O)c2cc[nH]c2n1`, for which the inhibition in experiment [1] is 0.07%; in experiment [2], 0.9%; in [3] it was 1.43%; in [4] it was -0.27%; in [5], -0.14%; in [6] it was 0.9%. Also, the inhibition is 0.92% in experiment [7]; -1.96% in experiment [8]; -0.45% in [9]; -2.04% in experiment [10]; -0.62% in experiment [11]; -1.31% in [12]. For the same compound, the inhibition came to 0.06% in experiment [13]; 0.67% in experiment [14]; 3.77% in [15]; 2.1% in [16]; 2.31% in experiment [17]; 0.78% in [18]. Besides, the inhibition in [19] is -0.64%; in experiment [20], 0.77%.

Values taken from ChEMBL document CHEMBL1961873, “Compounds: GSK PKIS; Assays: Nanosyn kinase panel” (2012).
